Assay [1] is described as follows: Nuclear factor erythroid 2-related factor 2/antioxidant responsive element (Nrf2/ARE) small molecule agonists: qHTS cell viability counter screen in human keratinocytes (AID 1919968; active = well fitted curve in the direction sought with a large enough effect in the repeat runs; an effect the other way counts as inactive or inconclusive; note: nearly all actives have a fitted effect of over 55% in size). The method in brief: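 HaCaT ARE reporter line, 1,500 cells/well; 5 h settle, 37 C/5% CO2; cpd in DMSO pinned; 23 h exposure; CellTiter-Fluor, 1 h; fluorescence.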
In general terms: qHTS replaces the single test concentration by a dilution series.

The nature of assay [2]: Nuclear factor erythroid 2-related factor 2/antioxidant responsive element (Nrf2/ARE) small molecule agonists: luciferase reporter gene qHTS assay in human keratinocytes (AID 1919969; note: nearly all actives have a fitted effect of over 35% in size). (Reporter assays use an easily measured gene product as a stand-in for the process of interest.)
Assay [3] deals with Gonadotropin-releasing hormone receptor (Homo sapiens) (UniProt P30968). As to the kind of experiment: Human gonadotropin-releasing hormone receptor (GnRHR) small molecule agonists, calcium flux assay in GnRHR-HEK293 cells (AID 1920063). Note: nearly all actives have a fitted effect of over 35% in size. Put shortly: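 GnRHR-HEK293, 1500 cells/well, 18 h 37 C/5% CO2; Ca dye 1 h 37 C; cpd pinned (DMSO), agonist mode; kinetic FL 480/540, 3 min, 1 s reads; 15 conc, n=3.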
For orientation: Calcium assays in cells follow changes in intracellular calcium, usually with a dye or a luminescent sensor.

In assay [4] the target is KiSS-1 receptor (Homo sapiens) (UniProt Q969F8). As to the kind of experiment: Human kisspeptin (KISS1R) small molecule agonists, calcium flux assay in KISS1R-HEK293 cells (AID 1920064; active = well fitted curve in the direction sought with a large enough effect in the repeat runs; an effect the other way counts as inactive or inconclusive). Put shortly:
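Stable human KISS1R HEK293 line; 18 h plating, 37 C/5% CO2; calcium dye 1 h 37 C; compound pin transfer; kinetic fluorescence Ex/Em 480/540, 3 min.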

Assay [5] can be described thus: G protein-coupled receptor (GPCR) small molecule agonists, calcium flux assay: HEK293 wild type cell line counter screen (AID 1920065). Put shortly: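 Kinetic fluorescence at Ex/Em 480/540, recorded every second over 3 min, served as the read-out after compound addition. Each compound was tested at 15 concentrations in triplicate on cells pre-loaded with calcium dye for 1 h.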

A short description of assay [6]: p53 small molecule agonists, cell-based qHTS assay with human liver microsomes (AID 1963577).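 Note: p53 response element beta-lactamase reporter cells with liver microsomes plus NADPH.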 Put shortly:
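With metabolic activation: human liver microsomes (0.5 mg/mL final) plus NADPH (0.5 mg/mL final) added alongside compounds to p53RE-bla cells; 16 h 37 C exposure; beta-lactamase read by LiveBLAzer fluorescence.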

Assay [7] is described as follows: p53 small molecule agonists, cell-based qHTS assay with rat liver microsomes (AID 1963578). The method in brief:
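Metabolic activation by rat liver microsomes and NADPH, each 0.5 mg/mL final, added right after compounds to p53RE-bla reporter cells (4,000/well, plated 5 h earlier). 16 h at 37 C, then LiveBLAzer substrate for 2 h at room temperature in the dark; fluorescence read-out.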

Assay [8] is described as follows: p53 small molecule agonists, cell-based qHTS assay with human liver microsomes: qHTS cell viability counter screen (AID 1963579). Note: nearly all actives have a fitted effect of over 45% in size. The method in brief: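 Metabolic activation used human liver microsomes and NADPH, both 0.5 mg/mL final, over 16 hours at 37 C on p53RE-bla cells (4,000/well). Cytotoxicity measured by CellTiter-Glo luminescence, 30 min at room temperature.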

Assay [9] is described as follows: p53 small molecule agonists, cell-based qHTS assay with rat liver microsomes: qHTS cell viability counter screen (AID 1963580). Note: nearly all actives have a fitted effect of over 45% in size. The method in brief: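 p53RE-bla HCT-116 cells (4,000/well) rested 5 h at 37 C, then given Tox21 compounds in DMSO with rat liver microsomes (0.5 mg/mL final) plus NADPH (0.5 mg/mL final) for 16 h at 37 C. Viability read by CellTiter-Glo luminescence after 30 min at room temperature.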

Assay [10] can be described thus: p53 small molecule agonists, cell-based qHTS assay: qHTS cell viability counter screen (AID 1963581). Note: nearly all actives have a fitted effect of over 45% in size. Put shortly:
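HCT-116 p53RE-bla cells, 4,000/well, plated 5 h before compound pin transfer; 16 h at 37 C; bla substrate 2 h RT; then CellTiter-Glo, 30 min RT, luminescence.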

The nature of assay [11]: p53 small molecule agonists, cell-based qHTS assay (AID 1963582; active = well fitted activation curve with a large enough effect in the signal ratio in the repeat runs, not every such curve was filed as active; the % refers to the signal ratio). The method in brief: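 Reporter line: p53RE-bla. Pre-incubation 5 h, 37 C, 5% CO2; compound (DMSO, pin tool) 16 h, 37 C; B/G FRET substrate 2 h RT; fluorescence intensity read.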
The target of assay [12] is 5-hydroxytryptamine receptor 2A (Homo sapiens) (UniProt P28223). As to the kind of experiment: 5-hydroxytryptamine receptor 2A (HTR2A) small molecule agonists, cell-based qHTS assay (AID 1963587). Note: nearly all actives have a fitted effect of over 30% in size. Note: potency is the fitted concentration of half-maximal effect. The method in brief:
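HTR2A-CHO cells, plated 18 h at 37 C/5% CO2, dye-loaded 1 h at 37 C; compounds in DMSO added by pin tool (agonist mode). Intracellular calcium flux read as kinetic fluorescence on FDSS over 2 min at 1 s intervals.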

The target of assay [13] is Muscarinic acetylcholine receptor M1 (Homo sapiens) (UniProt P11229). As to the kind of experiment: Cholinergic receptor muscarinic 1 (CHRM1) small molecule antagonists, cell-based qHTS assay (AID 1963588). Note: nearly all actives have a fitted effect of over 40% in size. The method in brief:
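CHRM1-CHO calcium-flux assay, antagonist mode. Cells were seeded 18 h, dye-loaded 1 h at 37 C and given compound for 5 min at RT, then acetylcholine was added at 50nM. FDSS fluorescence was read 3 min; 15 concentrations, three runs.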

For assay [14] the target is unchanged. In words: Cholinergic receptor muscarinic 1 (CHRM1) small molecule agonists, cell-based qHTS assay (AID 1963589). Note: nearly all actives have a fitted effect of over 35% in size. Put shortly: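 Human M1 in stable CHO line; 18 h plating, 1 h dye load 37 C; cpd added (agonist mode); Ca2+ fluorescence kinetic read, 1 s intervals; 15 conc, 3 runs.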
Assay [15] is described as follows: cAMP Responsive Elements (CRE) small molecule agonists, cell-based qHTS assay (AID 1963590). The method in brief:
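HEK 293T CRE-bla, 2,000 cells/well, 18 h preincubation 37 C/5% CO2; cpds (DMSO) pinned, 3 h; LiveBLAzer B/G FRET substrate, 2 h RT.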

A short description of assay [16]: cAMP Responsive Elements (CRE) small molecule antagonists, cell-based qHTS assay (AID 1963591; active = well fitted inhibition curve with a large enough effect in the signal ratio in the repeat runs, not every such curve was filed as active; the % refers to the signal ratio). The method in brief: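 Beta-lactamase reporter read by FRET substrate (LiveBLAzer B/G) after 2 h at room temperature. CRE-bla HEK293T cells had received compound plus 0.25 uM (final) NKH477 for 3 h at 37 °C.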
Assay [17] has as its target Beta-2 adrenergic receptor (Homo sapiens) (UniProt P07550). As to the kind of experiment: Adrenergic beta2 receptor (ADRB2) small molecule antagonists, cell-based qHTS assay (AID 1963592). Note: series mostly up to about 92 µM; nearly all actives have a fitted effect of over 50% in size. Put shortly:
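Cells (CHO, stable ADRB2 overexpression) incubated 18-20hr at 37C; compounds added from DMSO; agonist mix (1nM isoproterenol, 100uM IBMX, 25uM Ro-20-1724) added; 0.5hr RT; d2-cAMP and anti-cAMP-cryptate added; 1hr RT; 665/615 nm read.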

For assay [18] the target is unchanged. In words: Adrenergic beta2 receptor (ADRB2) small molecule agonists, cell-based qHTS assay (AID 1963593).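 Note: CHO cells stably overexpressing human ADRB2.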 Put shortly:
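CHO cells stably over-expressing ADRB2 were plated overnight at 37C, then dosed with compounds plus a stimulation mix containing 100uM IBMX and 25uM Ro-20-1724 for 0.5hr at room temperature. cAMP was measured by HTRF competition, 1hr.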

For assay [19], the target named is D(2) dopamine receptor (Homo sapiens) (UniProt P14416). As to the kind of experiment: Dopamine D2 receptor (DRD2) small molecule agonists, cell-based qHTS assay (AID 1963594). Note: nearly all actives have a fitted effect of over 35% in size. The method in brief: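 HEK293 cells stably expressing DRD2 were cultured 24 h at 37 C, then given Ro20-1724 (0.1 mM final) and compounds for 10 min at room temperature. NKH477 (200nM) was then added for 30 min. cAMP was read by HTRF.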

Assay [20] has the same target. As to the kind of experiment: Dopamine D2 receptor (DRD2) small molecule antagonists, cell-based qHTS assay (AID 1963595; active = well fitted inhibition curve with a large enough effect in the signal ratio in the repeat runs, with a control signal flat; the % refers to the signal ratio). The method in brief:
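Human DRD2 antagonist qHTS measuring cAMP by HTRF. The cells are exposed to compound for 10 min, then to NKH477 (200 nM) and quinpirole (12 nM) for 30 min at RT, with Ro20-1724 (0.1 mM) present throughout.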

The values below come from PubChem BioAssay (Tox21).

A number with no mark means an inactive call. Records with an inconclusive call do not appear. The source made the active and inactive calls. Unless noted, calls come from the whole dose curve.

Sequence of Gonadotropin-releasing hormone receptor (Homo sapiens) (P30968 whole entry, looked up): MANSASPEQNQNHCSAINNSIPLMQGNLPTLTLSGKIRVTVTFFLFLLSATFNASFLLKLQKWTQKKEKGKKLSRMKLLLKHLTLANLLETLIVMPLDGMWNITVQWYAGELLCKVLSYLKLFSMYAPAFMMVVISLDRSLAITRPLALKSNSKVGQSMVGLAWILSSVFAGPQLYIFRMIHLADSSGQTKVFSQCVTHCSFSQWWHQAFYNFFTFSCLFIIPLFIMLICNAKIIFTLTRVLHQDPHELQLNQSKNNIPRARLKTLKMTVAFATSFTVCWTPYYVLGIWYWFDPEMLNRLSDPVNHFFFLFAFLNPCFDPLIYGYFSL
Sequence of Beta-2 adrenergic receptor (Homo sapiens) (P07550 whole entry, looked up): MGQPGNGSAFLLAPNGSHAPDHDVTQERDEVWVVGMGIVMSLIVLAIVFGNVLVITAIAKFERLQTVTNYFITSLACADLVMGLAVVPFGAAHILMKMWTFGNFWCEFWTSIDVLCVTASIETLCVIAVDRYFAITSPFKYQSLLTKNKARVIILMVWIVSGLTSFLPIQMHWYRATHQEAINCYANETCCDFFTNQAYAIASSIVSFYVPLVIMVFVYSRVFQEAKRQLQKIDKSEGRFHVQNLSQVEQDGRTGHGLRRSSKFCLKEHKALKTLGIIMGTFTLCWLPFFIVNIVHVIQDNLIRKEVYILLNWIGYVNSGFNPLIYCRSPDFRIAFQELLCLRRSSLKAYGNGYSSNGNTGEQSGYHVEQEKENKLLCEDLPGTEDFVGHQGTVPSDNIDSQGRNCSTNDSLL
Sequence of KiSS-1 receptor (Homo sapiens) (Q969F8 whole entry, looked up): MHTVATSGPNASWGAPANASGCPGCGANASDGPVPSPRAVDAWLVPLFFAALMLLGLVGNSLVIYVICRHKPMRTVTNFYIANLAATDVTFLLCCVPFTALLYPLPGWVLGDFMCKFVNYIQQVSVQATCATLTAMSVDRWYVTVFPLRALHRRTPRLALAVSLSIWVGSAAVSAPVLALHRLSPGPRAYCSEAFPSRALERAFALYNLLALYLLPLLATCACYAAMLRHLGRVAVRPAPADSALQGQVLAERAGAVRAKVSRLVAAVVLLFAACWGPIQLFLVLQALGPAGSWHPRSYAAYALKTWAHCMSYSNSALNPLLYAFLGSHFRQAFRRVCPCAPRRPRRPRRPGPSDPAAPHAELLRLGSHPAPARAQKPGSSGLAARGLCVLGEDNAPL
Sequence of D(2) dopamine receptor (Homo sapiens) (P14416 whole entry, looked up): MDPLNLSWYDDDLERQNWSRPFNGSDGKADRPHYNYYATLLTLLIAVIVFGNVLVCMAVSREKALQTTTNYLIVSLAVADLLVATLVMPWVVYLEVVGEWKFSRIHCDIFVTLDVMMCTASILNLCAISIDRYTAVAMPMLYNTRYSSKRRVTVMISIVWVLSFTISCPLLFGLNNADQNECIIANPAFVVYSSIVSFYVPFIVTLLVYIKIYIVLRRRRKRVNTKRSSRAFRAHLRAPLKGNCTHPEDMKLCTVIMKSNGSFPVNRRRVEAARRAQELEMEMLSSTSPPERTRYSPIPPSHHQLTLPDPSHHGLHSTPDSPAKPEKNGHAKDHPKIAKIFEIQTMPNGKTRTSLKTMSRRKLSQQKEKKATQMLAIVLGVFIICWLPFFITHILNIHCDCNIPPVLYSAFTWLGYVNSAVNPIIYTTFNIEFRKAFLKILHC
Sequence of 5-hydroxytryptamine receptor 2A (Homo sapiens) (P28223 whole entry, looked up): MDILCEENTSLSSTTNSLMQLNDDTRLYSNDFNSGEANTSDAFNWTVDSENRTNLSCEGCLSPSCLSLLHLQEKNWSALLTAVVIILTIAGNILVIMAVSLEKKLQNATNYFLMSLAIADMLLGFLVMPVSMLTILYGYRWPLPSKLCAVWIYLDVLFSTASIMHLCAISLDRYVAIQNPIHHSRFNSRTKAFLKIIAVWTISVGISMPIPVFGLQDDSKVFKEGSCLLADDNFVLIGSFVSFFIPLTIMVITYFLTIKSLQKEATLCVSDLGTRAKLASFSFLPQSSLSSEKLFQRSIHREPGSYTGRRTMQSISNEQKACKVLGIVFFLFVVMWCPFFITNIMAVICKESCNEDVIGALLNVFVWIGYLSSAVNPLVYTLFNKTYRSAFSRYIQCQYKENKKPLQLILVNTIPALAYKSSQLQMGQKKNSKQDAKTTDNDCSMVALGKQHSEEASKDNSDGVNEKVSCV
Sequence of Muscarinic acetylcholine receptor M1 (Homo sapiens) (P11229 whole entry, looked up): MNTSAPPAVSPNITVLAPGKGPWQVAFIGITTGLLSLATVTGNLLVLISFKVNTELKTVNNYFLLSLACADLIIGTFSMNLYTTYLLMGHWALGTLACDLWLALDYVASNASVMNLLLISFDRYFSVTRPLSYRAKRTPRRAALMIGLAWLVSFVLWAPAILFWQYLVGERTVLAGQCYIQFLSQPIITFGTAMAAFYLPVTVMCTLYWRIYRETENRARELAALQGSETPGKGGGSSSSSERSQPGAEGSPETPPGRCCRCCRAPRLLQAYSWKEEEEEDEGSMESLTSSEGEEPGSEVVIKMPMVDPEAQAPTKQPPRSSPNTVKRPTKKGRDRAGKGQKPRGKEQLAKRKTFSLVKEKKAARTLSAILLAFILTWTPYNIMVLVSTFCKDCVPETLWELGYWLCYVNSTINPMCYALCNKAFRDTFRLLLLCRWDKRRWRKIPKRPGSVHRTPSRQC

For the compound `C1=C\CC/C=C\CC/1`, the Potency entry in assay [1], in [2], in assay [3], in [6], in [7] and in assay [8] was “inactive” throughout. Moreover, the Potency result in [9], in assay [10], in assay [11], in assay [12], in assay [13] and in [14] was “inactive” in each case. In addition, the Potency entry in assay [15], in assay [16], in assay [17], in assay [18] and in assay [19] was “inactive” throughout. Also, the outcome in [4] and in assay [5] was inactive.
In the case of `Cc1cc(=O)[nH]c(=O)[nH]1`, the Potency entry in assay [1], in assay [2], in assay [3], in assay [6], in [7] and in [8] was “inactive” each time. The Potency entry in assay [9], in assay [10], in assay [11], in assay [13], in assay [14] and in assay [15] was “inactive” throughout. Further, the Potency result in assay [16] and in assay [19] was “inactive” throughout. In addition, the result in assay [4] and in assay [5] was inactive.
For `CCCCCCC(O)CCOC(C)=O` (configuration not stated), the Potency entry in [1], in [2], in assay [3], in assay [6], in assay [7] and in assay [8] was “inactive” throughout. In addition, the Potency entry in assay [9], in assay [10], in assay [11], in assay [12], in assay [13] and in [14] was “inactive” in each case. For the same compound, the Potency result in assay [15], in assay [16], in [17], in assay [19] and in assay [20] was “inactive” throughout. The outcome in [4] and in [5] was inactive.
`OCC(CO)(CO)COCC(CO)(CO)CO`: the Potency result in assay [1], in [2], in [3], in assay [6], in assay [7] and in assay [8] was “inactive” each time. The Potency entry in [9], in assay [10], in [11], in assay [12], in assay [13] and in assay [14] was “inactive” throughout. Besides, the Potency entry in [15], in assay [16], in [17], in assay [19] and in assay [20] was “inactive” each time. Further, the outcome in assay [4] and in assay [5] was inactive.
For the compound `CCCCCCCC/C=C\CCCCCCCCN`, the Potency entry in assay [1], in [2], in assay [3], in assay [6], in assay [7] and in assay [8] was “inactive” each time. Besides, the Potency result in assay [9], in assay [10], in [11], in assay [13], in [14] and in assay [15] was “inactive” each time. Moreover, the Potency entry in [16], in assay [17], in assay [19] and in [20] was “inactive” each time. Besides, the outcome in assay [4] and in assay [5] was inactive. Besides, the Potency in [12] was 21.3 µM (active).
Regarding `CN(C)C(=O)CNC(=O)Cc1ccccc1`, the Potency result in [1], in assay [2], in [3], in assay [6], in [7] and in assay [8] was “inactive” in each case. For the same compound, the Potency result in [9], in [10], in assay [11], in assay [12], in assay [13] and in assay [14] was “inactive” in each case. Also, the Potency result in [15], in assay [16], in assay [17], in assay [18], in assay [19] and in assay [20] was “inactive” in each case. The result in assay [4] and in [5] was inactive.
